# Laboratory results from the supplement of paper PMC4206467.
# Tested on: Perkinsus marinus PRA240
# Test: ATP content (proliferation) relative to DMSO control; higher = more parasite growth (less inhibition)
# Settings: 20 µM; 4 days
# Protocol: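 Perkinsus marinus PRA240 trophozoites (2-5x10^6 cells/ml, 100 µl, 96-well) were exposed once to MMV Malaria Box compounds at 20 µM (0.1% DMSO) in triplicate. ATP content (ATPlite bioluminescence) was read at day 4 post-exposure and normalised to DMSO + cells control wells (100% activity). Compounds were identified by joining plate and well to the Malaria Box list.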
row,SMILES,ATP content [%]
1,CC(C)(C)c1ccc(C(=O)Nc2c3c(nn2-c2cccc(Cl)c2)CSC3)cc1,147
2,O=C(Nc1cccc(-c2nc3ccccc3[nH]2)c1)c1cccc(NC(=O)c2ccco2)c1,126
3,COc1cccc(Nc2nc(NCCO)c3ccccc3n2)c1,77.5
4,CCOc1ccc(-c2nc(NC(=O)c3cccc(S(C)(=O)=O)c3)sc2C)cc1,79.8
5,CCOc1c(Cl)cc(CNCC(O)c2ccccc2)cc1OC (stereo not given),105
6,COc1cccc(C(=O)Nc2ccc(-c3nc4ccccc4[nH]3)cc2)c1,108
7,CCn1nc(-c2ccc(C(=O)OC)cc2)nc2c(=O)n(C)c(=O)nc1-2,1.37
8,COc1cc(C(=O)Nc2nc3c(cc4c5c(cccc53)CC4)s2)cc(OC)c1OC,89.8
9,CCOC(=O)C1=C(C)N=c2sc(=Cc3cc(Cl)ccc3O)c(=O)n2C1c1ccc(OC)cc1 (stereo not given),61.6
10,O=C1C2=C(Nc3ccccc3SC2c2ccccc2)c2ccccc21 (stereo not given),17.1
11,C=CCc1c(C)nc2ccccc2c1O,48
12,COc1cccc(NC(=O)Cn2c(C)c(C#N)c3ccccc32)c1,110
13,CC(=O)Nc1nnc(SCc2c(C)cc(C(C)(C)C)cc2C)s1,84.2
14,COc1ccc(Nc2cc(C)nc(NCc3ccccc3)n2)cc1,93.8
15,CN(C)c1ccc(N2C(N)=NC(N)=NC2(C)C)cc1,114
16,CN(C)CCCNCc1ccc(-c2ccc(F)c(Cl)c2)o1,123
17,Cc1ccc(-c2cc(C(=O)Nc3ccc(S(=O)(=O)N4CCCCC4)cc3)[nH]n2)c(O)c1,104
18,CCOc1ccccc1CN1CCc2nc3cc(C(C)(C)C)nn3c(O)c2C1,51.7
19,COc1ccc(OC)c(C2C3=C(CC(C)(C)CC3=O)N(c3ccc(Cl)c(Cl)c3)C3=C2C(=O)CC(C)(C)C3)c1,161
20,O=C(Nc1ccc(Cl)c(Cl)c1)Nc1ccc(Cl)c(Cl)c1,91.6
